Measured values as given in PubChem BioAssay (NCI).
Compounds without any hit were thinned out: in the full panel of roughly 79,000, 15% have a hit. Calls of active or inactive are those of the source. Rule as the data show it: active = growth inhibition above about 70%; inactive = the rest.

Experiments:
[1] = NCI Yeast Anticancer Drug Screen. Data for the wt1 strain (AID 149);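 also: 0% = growth of vehicle-treated wt1 cultures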; details: S. cerevisiae wt1 strain (SPY 50644) growth inhibition, hits give high values
Summary of the method: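 Each compound is tested on wt1 yeast and the loss of growth versus vehicle gives the inhibition value.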

[2] = NCI Yeast Anticancer Drug Screen. Data for the mgt1 strain (AID 153); details: S. cerevisiae mgt1 mutant growth inhibition, hits give high values
Summary of the method: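 Genetically defined yeast (mgt1) treated with compound; inhibition of growth expressed against vehicle-treated controls.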

[3] = NCI Yeast Anticancer Drug Screen. Data for the rad50 strain (AID 155);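 also: 0% = growth of vehicle-only cultures of the same strain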; details: S. cerevisiae rad50 strain growth inhibition, hits give high values
Summary of the method: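 Vehicle-treated cultures provide the reference for the growth inhibition reported for compound-exposed, repair-deficient yeast.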

[4] = NCI Yeast Anticancer Drug Screen. Data for the mec2-1 strain (AID 157); details: S. cerevisiae mec2-1 strain, hits give high values
Summary of the method: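 Readout is yeast growth inhibition, normalised to vehicle-treated controls, in the mec2-1 strain exposed to compound.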

[5] = NCI Yeast Anticancer Drug Screen. Data for the rad14 strain (AID 159);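 also: 0% = growth of vehicle-treated control cultures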; details: S. cerevisiae rad14 strain growth inhibition, hits give high values
Summary of the method: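 Inhibition of growth is reported for a repair-deficient yeast mutant following compound treatment, calculated relative to cultures that received vehicle.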

[6] = NCI Yeast Anticancer Drug Screen. Data for the sgs1 mgt1 strain (AID 161);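 also: 0% = growth of cultures given vehicle only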; details: S. cerevisiae sgs1 mgt1 strain, hits give high values
Summary of the method: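 Growth of a repair-deficient yeast mutant was monitored after compound treatment and expressed as inhibition relative to vehicle-treated cultures.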

[7] = NCI Yeast Anticancer Drug Screen. Data for the CLN2oe strain (AID 163);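 also: 0% = growth of vehicle-only control cultures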; details: S. cerevisiae CLN2oe strain, hits give high values
Summary of the method: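 Values reflect how much compound exposure reduced yeast growth, referenced to vehicle-exposed cells. Assay organism is a strain with a defined genetic change affecting cell-cycle control.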

[8] = NCI Yeast Anticancer Drug Screen. Data for the cln2 rad14 strain (AID 165);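 also: 0% = growth equal to vehicle treated cultures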; details: S. cerevisiae cln2 rad14 strain, hits give high values
Summary of the method: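 Relative to vehicle controls, growth inhibition of compound-treated cln2 rad14 yeast was recorded.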

[9] = NCI Yeast Anticancer Drug Screen. Data for the bub3 strain (AID 167); details: S. cerevisiae bub3 mutant strain, hits give high values
Summary of the method: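 Mutant yeast screening strain plus compound; vehicle-treated cultures serve as the 0% inhibition reference.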

[10] = NCI Yeast Anticancer Drug Screen. Data for the wt2 strain (AID 169); details: S. cerevisiae wt2 strain growth inhibition, hits give high values
Summary of the method: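 Values express reduction in yeast growth under compound treatment, referenced to vehicle-treated cells.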

[11] = NCI Yeast Anticancer Drug Screen. Data for the mlh1 strain (AID 171);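 also: 0% = growth of vehicle-treated control cultures of the same strain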; details: S. cerevisiae mlh1 strain growth inhibition, hits give high values
Summary of the method: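 Steps: expose the defined-mutant yeast strain to compound; expose a parallel culture to vehicle; measure growth; express compound effect as inhibition relative to the vehicle culture.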

[12] = NCI Yeast Anticancer Drug Screen. Data for the mlh1 rad18 strain (AID 175); details: S. cerevisiae mlh1 rad18 strain growth inhibition, hits give high values
Summary of the method: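 Test agents were incubated with a yeast strain of defined genotype (DNA damage repair defect). Inhibition of growth was derived by comparison with vehicle-exposed cultures.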

[13] = NCI Yeast Anticancer Drug Screen. Data for the rad18 strain (AID 177); details: S. cerevisiae rad18 mutant growth inhibition, hits give high values
Summary of the method: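 A genetically defined yeast mutant impaired in DNA damage repair was treated with test compounds, then its growth was measured against cultures receiving vehicle alone.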

[14] = at 5.0 µM (retest, dose inferred, filed as 0.5)
[15] = at 50.0 µM (retest, dose inferred, filed as 5.0)

Measured: growth inhibition

O=C(c1c(F)c(F)c(F)c(F)c1F)c1c(F)c(F)c(F)c(F)c1F
active: [1]; at 11.0 µM 95% | [1]; at 33.0 µM 99% | [1]; at 100.0 µM 99% | [2]; at 11.0 µM 98% | [2]; at 33.0 µM 99% | [2]; at 100.0 µM 99% | [3]; [14] 79% | [3]; at 11.0 µM 95% | [3]; at 33.0 µM 96% | [3]; [15] 97% | [3]; at 50.0 µM 84.6% | [3]; at 100.0 µM 95% | [4]; at 3.7 µM 77% | [4]; at 11.0 µM 99% | [4]; at 33.0 µM 100% | [4]; [15] 99% | [4]; at 50.0 µM 87.5% | [4]; at 100.0 µM 99% | [5]; at 11.0 µM 98% | [5]; at 33.0 µM 99% | [5]; at 100.0 µM 99% | [6]; [15] 74% | [6]; at 50.0 µM 76.7% | [7]; at 3.7 µM 72% | [7]; at 11.0 µM 98% | [7]; at 33.0 µM 99% | [7]; at 100.0 µM 97% | [8]; [15] 70% | [8]; at 50.0 µM 85.7% | [9]; at 3.7 µM 80% | [9]; at 11.0 µM 96% | [9]; at 33.0 µM 99% | [9]; [15] 80% | [9]; at 50.0 µM 88.7% | [9]; at 100.0 µM 97% | [10]; at 11.0 µM 98% | [10]; at 33.0 µM 99% | [10]; at 100.0 µM 98% | [11]; at 11.0 µM 97% | [11]; at 33.0 µM 98% | [11]; at 100.0 µM 97% | [12]; [15] 88% | [13]; at 11.0 µM 92% | [13]; at 33.0 µM 96% | [13]; at 100.0 µM 93%
inactive: [1]; at 1.2 µM 3% | [1]; at 3.7 µM 49% | [2]; at 1.2 µM 24% | [2]; at 3.7 µM 59% | [3]; at 1.2 µM 27% | [3]; at 3.7 µM 59% | [4]; at 1.2 µM 36% | [4]; [14] 61% | [5]; at 1.2 µM 10% | [5]; at 3.7 µM 55% | [6]; [14] 15% | [7]; at 1.2 µM 4% | [8]; [14] 38% | [9]; at 1.2 µM 54% | [9]; [14] 3% | [10]; at 1.2 µM 16% | [10]; at 3.7 µM 52% | [11]; at 1.2 µM 16% | [11]; at 3.7 µM 56% | [12]; [14] 45% | [12]; at 50.0 µM 67.3% | [13]; at 1.2 µM 28% | [13]; at 3.7 µM 56%
